Records with an inconclusive call do not appear. Active and inactive are the calls of the source. The call rests on the fitted dose curve; in most records, active means well fitted curve in the direction sought with a large enough effect; inconclusive means small, poorly fitted or top-dose-only effect, or another doubt; inactive means no such curve, though single readings can be large; an effect the other way counts as inactive or inconclusive.
Legend:
CRL-7250 = normal cell line; assay: Cytotoxic Profiling of Annotated Libraries Using Quantitative High-Throughput Screening (AID 1296008); details: Five cell lines viability, CellTiter-Glo ATP luminescence, 48-72 h; max response: hits give low values; further: nearly all actives have a fitted effect of over 60% in size; on max response: on the % scale 0 is the no-effect control and ±100 the full control effect
How it was run: (§1)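 Cells exposed to compounds for 48 or 72 hr at 37 degrees Celsius. Viability read as ATP-coupled luminescence with CellTiter-Glo after 10 min at room temperature.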

HEK293 = assay: as above; details: Five cell lines viability, CellTiter-Glo ATP luminescence, 48-72 h; max response: hits give low values
How it was run: as §1

HaCat = assay: as above; details: Five cell lines viability, CellTiter-Glo ATP luminescence, 48-72 h; max response: hits give low values
How it was run: as §1

KB-3-1 = assay: as above; details: Five cell lines viability, CellTiter-Glo ATP luminescence, 48-72 h; max response: hits give low values
How it was run: as §1

NIH3T3 [1] = assay: as above; details: Five cell lines viability, CellTiter-Glo ATP luminescence, 48-72 h; max response: hits give low values
How it was run: as §1

NIH3T3 [2] = assay: qHTS assay to identify novel small-molecules to repurpose for Merkel cell carcinoma treatment (AID 1296009); details: MCC and control cell lines, CellTiter-Glo viability, 72 h; at 44.8 µM (top of the series) unless noted; further: nearly all actives have a fitted effect of over 60% in size
How it was run: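 CellTiter-Glo luminescence after 72 hr compound exposure at 37 degree celsius gave cell viability. Libraries NPC and MIPE were run as 8- and 11-point dose responses; RLUs normalized to DMSO (negative) and no-cell (cytotoxicity) controls.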

C33A = assay: Primary qHTS to identify gynecologic anti-cancer compounds using libraries of approved drugs and bioactive compounds (AID 1345084); details: Gynecologic cancer cell panel viability, ATPlite luminescence, 48 h; series mostly up to 57.5 µM; further: on the % scale 0 is the no-effect control and ±100 the full control effect; nearly all actives have a fitted effect of over 55% in size
How it was run: (§2)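 48 h compound exposure at 37 C, 5% CO2; five-point qHTS. ATPlite luminescence readout of cell ATP.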

CAOV3 = assay: as above; details: Gynecologic cancer cell panel viability, ATPlite luminescence, 48 h; series mostly up to 57.5 µM
How it was run: as §2

CASKI = assay: as above; details: Gynecologic cancer cell panel viability, ATPlite luminescence, 48 h; series mostly up to 57.5 µM
How it was run: as §2

Es-2 = assay: as above; details: Gynecologic cancer cell panel viability, ATPlite luminescence, 48 h; series mostly up to 57.5 µM
How it was run: as §2

HeLa = assay: as above; details: Gynecologic cancer cell panel viability, ATPlite luminescence, 48 h; series mostly up to 57.5 µM
How it was run: as §2

Hek293T = assay: as above; details: Gynecologic cancer cell panel viability, ATPlite luminescence, 48 h, control line for the selectivity index; series mostly up to 57.5 µM
How it was run: as §2

JEG-3 = assay: as above; details: Gynecologic cancer cell panel viability, ATPlite luminescence, 48 h; series mostly up to 57.5 µM
How it was run: as §2

OV90 = assay: as above; details: Gynecologic cancer cell panel viability, ATPlite luminescence, 48 h; series mostly up to 57.5 µM
How it was run: as §2

C=C(C(=O)O)[C@@H]1CC[C@@]2(C)CC[C@@H](O)C(=C)C2C1 (stereo partly drawn)
inactive: max response (CRL-7250) 4.71% | max response (HEK293) -1.36% | max response (HaCat) -0.0078% | max response (KB-3-1) -6.38% | outcome (NIH3T3 [1]) | outcome (NIH3T3 [2]) | Potency (C33A) | Potency (CAOV3) | outcome (CASKI) | Potency (Es-2) | Potency (HeLa) | Potency (Hek293T) | Potency (JEG-3) | Potency (OV90)

CC1=C2C(=O)C=C(CO[C@@H]3O[C@H](CO)[C@@H](O)[C@H](O)[C@H]3O)[C@@H]2[C@H]2OC(=O)[C@H](C)[C@@H]2[C@@H](O)C1
inactive: outcome (CRL-7250) | max response (HEK293) -50.9% | max response (HaCat) 0.75% | max response (KB-3-1) 2.15% | outcome (NIH3T3 [1]) | outcome (NIH3T3 [2]) inactive [at 17.4 µM] | Potency (C33A) | Potency (CAOV3) | outcome (CASKI) | Potency (Es-2) | Potency (HeLa) | Potency (Hek293T) | Potency (JEG-3) | Potency (OV90)

O=C(CCc1ccccc1)c1c(O)c([C@@H]2O[C@H](CO)[C@@H](O)[C@H](O)[C@H]2O)c(O)c([C@@H]2O[C@H](CO)[C@@H](O)[C@H](O)[C@H]2O)c1O
inactive: max response (CRL-7250) -8.34% | max response (HEK293) 0.0644% | max response (HaCat) 3.51% | max response (KB-3-1) 8.16% | outcome (NIH3T3 [1]) | outcome (NIH3T3 [2]) inactive [at 17.4 µM] | Potency (C33A) | Potency (CAOV3) | outcome (CASKI) | Potency (Es-2) | Potency (HeLa) | Potency (Hek293T) | Potency (JEG-3) | Potency (OV90)

CN1CCc2cc(Cl)c(O)cc2[C@@H](c2cccc3c2OCC3)C1
inactive: outcome (CRL-7250) | max response (HEK293) -11.4% | max response (HaCat) -1.65% | max response (KB-3-1) -4.72% | outcome (NIH3T3 [1]) | outcome (NIH3T3 [2]) | Potency (C33A) | Potency (CAOV3) | outcome (CASKI) | Potency (Es-2) | Potency (HeLa) | Potency (Hek293T) | Potency (JEG-3) | Potency (OV90)

CC(C/C=C/C(C)(C)O)C1CCC(C)(O)C(O)C1 (stereo not drawn)
inactive: outcome (CRL-7250) | max response (HEK293) 2.47% | max response (HaCat) 0.0762% | outcome (KB-3-1) | outcome (NIH3T3 [1]) | outcome (NIH3T3 [2]) | Potency (C33A) | Potency (CAOV3) | outcome (CASKI) | Potency (Es-2) | Potency (HeLa) | Potency (Hek293T) | Potency (JEG-3) | Potency (OV90)

O=C(/C=C/c1ccc(O)cc1)O[C@@H]1C[C@@](O)(C(=O)O)C[C@@H](O)[C@@H]1O
inactive: max response (CRL-7250) -19.8% | max response (HEK293) -2.92% | max response (HaCat) -16.3% | max response (KB-3-1) 5.75% | outcome (NIH3T3 [1]) | outcome (NIH3T3 [2]) | Potency (C33A) | Potency (CAOV3) | outcome (CASKI) | Potency (Es-2) | Potency (HeLa) | Potency (Hek293T) | Potency (JEG-3) | Potency (OV90)

COc1cccc(OC)c1-c1nc(C(=O)N[C@@H](CC(C)C)C(=O)O)cn1-c1ccnc2cc(Cl)ccc12
inactive: outcome (CRL-7250) | max response (HEK293) -12.4% | max response (HaCat) 3.78% | outcome (KB-3-1) | outcome (NIH3T3 [1]) | outcome (NIH3T3 [2]) | Potency (C33A) | Potency (CAOV3) | outcome (CASKI) | Potency (Es-2) | Potency (HeLa) | Potency (Hek293T) | Potency (JEG-3) | Potency (OV90)

Cn1cc(CCn2cnc(-c3cnn(C)c3)c2-c2ccc(C#N)cc2)cn1
inactive: max response (CRL-7250) -0.888% | max response (HEK293) 0.036% | max response (HaCat) -11.5% | outcome (KB-3-1) | outcome (NIH3T3 [1]) | outcome (NIH3T3 [2]) | Potency (C33A) | Potency (CAOV3) | outcome (CASKI) | Potency (Es-2) | Potency (HeLa) | Potency (Hek293T) | Potency (JEG-3) | Potency (OV90)

O=C(COCC(=O)N1CCN(C(c2ccccc2)c2ccccc2)CC1)Nc1ccc(Cl)cc1C(=O)O
inactive: max response (CRL-7250) -11.2% | max response (HEK293) 4.17% | max response (HaCat) -6.79% | outcome (KB-3-1) | outcome (NIH3T3 [1]) | outcome (NIH3T3 [2]) | Potency (C33A) | Potency (CAOV3) | outcome (CASKI) | Potency (Es-2) | Potency (HeLa) | Potency (Hek293T) | Potency (JEG-3) | Potency (OV90)

COc1ccc(C(=O)NCc2cc(C(C)C)no2)cc1OC1CCN(C)CC1
inactive: max response (CRL-7250) -1.84% | max response (HEK293) -4.29% | max response (HaCat) 4.96% | max response (KB-3-1) -1.9% | outcome (NIH3T3 [1]) | outcome (NIH3T3 [2]) | Potency (C33A) | Potency (CAOV3) | outcome (CASKI) | Potency (Es-2) | Potency (HeLa) | Potency (Hek293T) | Potency (JEG-3) | Potency (OV90)

CCN=C1N[C@@H]2[C@@H](O)[C@H](O)[C@@H](CO)O[C@@H]2S1
inactive: max response (CRL-7250) 3.4% | max response (HEK293) -6.92% | max response (HaCat) 2.86% | max response (KB-3-1) 6.7% | outcome (NIH3T3 [1]) | outcome (NIH3T3 [2]) | Potency (C33A) | Potency (CAOV3) | outcome (CASKI) | Potency (Es-2) | Potency (HeLa) | Potency (Hek293T) | Potency (JEG-3) | Potency (OV90)

CC1=CCC2C(C)(C)CCCC2(C)C1CC12OC1C(O)C(CO)=CC2O (stereo not drawn)
inactive: max response (CRL-7250) 3.52% | max response (HEK293) -6.22% | max response (HaCat) -4.23% | max response (KB-3-1) 9.42% | outcome (NIH3T3 [1]) | outcome (NIH3T3 [2]) | Potency (C33A) | Potency (CAOV3) | outcome (CASKI) | Potency (Es-2) | Potency (HeLa) | Potency (Hek293T) | Potency (JEG-3) | Potency (OV90)

— PubChem BioAssay (NCATS)
